Assay results from PubChem BioAssay (NCATS).
Records with an inconclusive call do not appear. A number with no mark means an inactive call. The source made the active and inactive calls. Calls follow the shape of the dose curve; as a rule, active = well fitted cell-killing curve with a large enough effect; inconclusive = small, poorly fitted or top-dose-only effect, or effect the other way; inactive = no such curve, though single readings can be large or run the other way.

assay: Quantitative High-Throughput drug screen in 47 multiple myeloma cell lines against the NCATS MIPE library collection: XG1_PLB cell viability assay (AID 1919866); settings: CellTiter-Glo ATP, 48 h; series mostly up to 45.8 µM; viability: at the top concentration; also: nearly all actives have a fitted effect of over 35% in size
Summary of the method: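 500 cells/well; MIPE 4.0 drugs pin-transferred; 48 h, 37C, 5% CO2. CellTiter-Glo, 5 min RT, luminescence. Controls: DMSO 100%, media 0%.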
Potency is read from the fitted curve at half-maximal effect.

**Q.** Which Potency does the source give for `C[C@@H](NC(=O)c1ncnc(N)c1Cl)c1ncc(C(=O)Nc2cc(C(F)(F)F)c(Cl)cn2)s1` here?
**A.** 10.5 µM (active)

**Q.** Which “viability” value does the source give for `C[C@@H]1C[C@H]2[C@@H]3CCC4=CC(=O)C=C[C@]4(C)[C@@]3(F)[C@@H](O)C[C@]2(C)[C@@]1(O)C(=O)CO` here?
**A.** 126%

**Q.** For `O=c1[nH]c(=O)n([C@H]2C[C@@H](O)[C@@H](CO)O2)cc1I`, which “viability” value is on record?
**A.** 105%

**Q.** With `CON(C)C(=O)N1N=C(c2cc(F)ccc2F)S[C@]1(CCCN)c1ccccc1` as the molecule, how does the “viability” value read?
**A.** 18.9%

**Q.** For `C[C@]12C=CC(=O)C=C1CC[C@@H]1[C@@H]2[C@@H](O)C[C@@]2(C)[C@@H]1CC[C@]2(O)C(=O)CO`, which “viability” value is on record?
**A.** 117%

**Q.** For `N#CC(c1ccnc(NCCc2cccnc2)n1)c1nc2ccccc2s1` (stereo not given), which Potency is on record?
**A.** 10.5 µM (active)

**Q.** For `Cc1cnc(-c2cc(N3CCN(C(=O)CCS(C)(=O)=O)CC3)ncc2Cl)c(C)c1`, which Potency is on record?
**A.** 16.6 µM (active)

**Q.** For `CN[C@@H]1[C@@H](O)[C@@H](O[C@@H]2[C@@H](O)[C@H](O[C@H]3O[C@H](CN)[C@@H](O)[C@H](O)[C@@H]3O)[C@@H](N)C[C@@H]2NC(=O)[C@@H](O)CN)OC[C@]1(C)O`, which “viability” value is on record?
**A.** 112%

**Q.** With `CN1CCN(c2ncc(-c3cc(Cl)cc(Cl)c3Cl)c(N)n2)CC1` as the molecule, how does the Potency read?
**A.** 7.43 µM (active)

**Q.** Which “viability” value does the source give for `NS(=O)(=O)c1cc(Cl)c(Cl)c(S(N)(=O)=O)c1` here?
**A.** 121%

**Q.** Which Potency does the source give for `CCN(CC)CCCCNc1nc2cc(Cl)c(Cl)cc2nc1-c1ccc(-c2cccs2)s1` here?
**A.** 8.33 µM (active)

**Q.** Which “viability” value does the source give for `CC1(C)[C@H]2CC[C@]3(C)[C@@H](C(=O)C=C4[C@@H]5C[C@@](C)(C(=O)O)CC[C@]5(C)CC[C@]43C)[C@@]2(C)CC[C@@H]1O` here?
**A.** 134%

**Q.** With `CC[C@H](NC(=O)[C@H](C)NC)C(=O)N1C[C@@H](O)C[C@H]1Cc1c(-c2[nH]c3cc(F)ccc3c2C[C@H]2C[C@H](O)CN2C(=O)[C@H](CC)NC(=O)[C@H](C)NC)[nH]c2cc(F)ccc12` as the molecule, how does the Potency read?
**A.** 5.9 µM (active)

**Q.** For `Cc1ccccc1-n1c(Cn2nc(-c3cccc(O)c3)c3c(N)ncnc32)nc2cccc(C)c2c1=O`, which Potency is on record?
**A.** 2.09 µM (active)

**Q.** For `O=C(NCCCCN1CCOCC1)c1cc2ccccc2o1`, which “viability” value is on record?
**A.** 107%

**Q.** With `O=C(Nc1ccc(OC(F)(F)F)cc1)c1sccc1NCc1ccnc2ccccc12` as the molecule, how does the Potency read?
**A.** 5.9 µM (active)

**Q.** With `COc1cccc(OC)c1-c1cc(C(=O)NC2(C(=O)O)C3CC4CC(C3)CC2C4)nn1-c1ccnc2cc(Cl)ccc12` (stereo not given) as the molecule, how does the “viability” value read?
**A.** 128%

**Q.** For `O=C(NC[C@H](O)CO)c1ccncc1Nc1ccc(I)cc1F`, which Potency is on record?
**A.** 14.8 µM (active)

**Q.** With `CCOC(=O)N1CCN([N+]([O-])=NOc2cc(ON=[N+]([O-])N3CCN(C(=O)OCC)CC3)c([N+](=O)[O-])cc2[N+](=O)[O-])CC1` as the molecule, how does the Potency read?
**A.** 4.18 µM (active)

**Q.** For `O=C(CO)N1CCC(c2[nH]nc(-c3ccc(Cl)cc3)c2-c2ccncn2)CC1`, which “viability” value is on record?
**A.** 117%
